Shown are actives, neighbours in structure and some others; about 11% of the full set was active somewhere.
BAZ2B inh – blocks human BAZ2B | AlphaScreen BAZ2B-H3K14Ac peptide displacement | AID 504333 | 360,000 tested, 4.4% active | Q9UIF8 | Potency, µM (top dose mostly 114 µM), without a hit: at the highest dose activity change, negative = inhibition, hits mostly inhibitors; also: % is scaled to controls: 0 for no effect and ±100 for the full control effect; nearly all actives have a fitted effect of over 60% in size
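BAZ2B 50 nM plus b-H3(5-23)K14Ac 50 nM, PBS pH 7.4/0.01% Tween-20, 30 min RT; compound added (max 110 uM), 30 min RT; streptavidin donor/Ni-chelate acceptor beads 10 ug/mL final, 20 min dark; AlphaScreen read.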
JMJD2A Tudor – blocks the human JMJD2A Tudor domain; O75164; AlphaScreen JMJD2A-Tudor / H3K4me3 peptide binding; Potency, µM (titrated, usually from 114 µM), inactives show at the top dose activity change, negative = inhibition, most hits filed as inhibitors; 390,000 tested, 4.4% active; AID 504339; also: % is scaled to controls: 0 for no effect and ±100 for the full control effect; nearly all actives have a fitted effect of over 50% in size
L3MBTL1 inh – L3MBTL1 (human) inhibition | AID 485360 | 230,000 tested, 0.66% active | Potency, µM (highest dose often 57.1 µM), for the others: at the highest dose activity, negative = inhibition, most hits filed as inhibitors | AlphaScreen L3MBTL1–H3K9me1 peptide binding; also: % is scaled to controls: 0 for no effect and ±100 for the full control effect; nearly all actives have a fitted effect of over 60% in size
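Read-out is AlphaScreen signal from streptavidin donor and nickel chelate acceptor beads (10 ug/mL final each) bridging L3MBTL1 (50 nM) and biotinylated K9-monomethylated H3(1-15) peptide (75 nM), after 30 min compound exposure at room temperature.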
HP1b binding inh – HP1-beta chromodomain-methylated histone interaction inhibition; Potency, µM (highest dose often 114 µM), inactives show at the highest dose activity change, negative = inhibition, actives largely listed as inhibitors; 390,000 tested, 0.56% active; AlphaScreen HP1-beta / biotin-H3K9me3 peptide binding; P83916; also: nearly all actives have a fitted effect of over 70% in size
Target sequence (P83916 whole entry, looked up): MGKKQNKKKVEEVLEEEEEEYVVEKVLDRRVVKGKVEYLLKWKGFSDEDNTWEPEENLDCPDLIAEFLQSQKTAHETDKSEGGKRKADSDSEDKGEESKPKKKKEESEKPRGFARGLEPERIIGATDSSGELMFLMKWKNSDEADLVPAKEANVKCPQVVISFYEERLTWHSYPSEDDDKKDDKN
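HP1-beta protein (50 nM final) preincubated 30 min at room temperature with biotinylated H3(1-18)K9me3 peptide (50 nM) in PBS pH 7.4, 0.01% Tween-20, then compound added for 30 min. AlphaScreen streptavidin donor/nickel chelate acceptor beads (10 ug/mL final), 30 min dark, luminescence read.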
G9a inh – blocks human histone lysine methyltransferase G9a; Q96KQ7; AID 504332; Potency, µM (doses to about 102 µM), for inactives: at the highest dose activity, negative = inhibition, actives largely listed as inhibitors; 350,000 tested, 8.8% active; G9a H3K9 monomethylation, AlphaScreen, 2 h; also: % is scaled to controls: 0 for no effect and ±100 for the full control effect; nearly all actives have a fitted effect of over 75% in size
Target sequence (Q96KQ7 913-1193 limits assumed): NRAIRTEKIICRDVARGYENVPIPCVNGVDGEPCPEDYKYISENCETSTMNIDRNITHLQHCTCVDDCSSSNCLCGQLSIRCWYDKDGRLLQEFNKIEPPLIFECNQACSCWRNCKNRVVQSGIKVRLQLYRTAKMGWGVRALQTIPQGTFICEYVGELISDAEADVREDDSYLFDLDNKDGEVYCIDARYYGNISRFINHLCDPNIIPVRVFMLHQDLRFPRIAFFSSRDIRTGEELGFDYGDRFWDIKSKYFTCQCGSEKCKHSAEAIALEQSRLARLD
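Step 1: enzyme (final 20 nM) with compound, 15 min RT. Step 2: substrate peptide 500 nM and SAM 20 uM, 2 h RT. Step 3: anti-H3K9me1 antibody and AlphaScreen beads, 10 min, then plate read.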
* marks the source's active call; other numbers are inactive results; ? = inconclusive; . = no result shown; [ ] = dose if it differs, or a comment. Calls follow the shape of the dose curve; as a rule, active = well fitted inhibition curve with a large enough effect; inconclusive = small, poorly fitted or top-dose-only effect; inactive = no such curve, though single readings can be large or run the other way. Potency is read from the fitted curve at half-maximal effect.

SMILES | BAZ2B inh | JMJD2A Tudor | L3MBTL1 inh | HP1b binding inh | G9a inh
C/C(=N\NC(=O)c1cc(O)ccc1O)c1cccc(NC(=O)c2ccc(Cl)cc2)c1 | ? | ? | . | ? | 15.8µM*
O=C(CSc1ccc(S(=O)(=O)N2CCCC2)cn1)Nc1ccc([N+](=O)[O-])cc1C(F)(F)F | . | -26.4% | . | 6.7% | .
O=C(Nc1nnc(-c2ccc(Br)cc2)o1)c1ccco1 | 79.4µM* | ? | 15.8% | 43.9% | -22.6%
Cc1cccc2sc(N(CCCN(C)C)C(=O)CCc3ccccc3)nc12 | -30.9% | ? | -12.5% | -5.2% | ?
COc1cccc([C@@H]2CC=C(C(=O)O)[C@H](c3ccccc3F)N2S(=O)(=O)c2ccc(C)cc2)c1 | 79.4µM* | -6.3% | -28.1% | 52.9% | 13.7%[2.33 µM]
CCN(c1ccccc1)S(=O)(=O)c1ccc(Cl)c(NC(=O)CNCc2ccccc2OC)c1 | . | 3.16µM* | -9.8% | ? | .
O=C(NCc1ccco1)c1ccc2c(c1)N(Cc1ccccc1)C(=O)c1ccccc1S2(=O)=O | -17.5% | -9.4% | . | 22.8% | -25.7%[59 µM]
Cn1c(=O)c2c(-c3ccccc3Cl)n(-c3cc(Cl)ccc3O)cc2n(C)c1=O | ? | -29.5% | . | 3.2% | -45.0%[59 µM]
O=C(Cc1ccc(S(=O)(=O)N2CCOCC2)s1)Nc1cc(C(F)(F)F)ccc1N1CCCC1 | -5.0% | ? | -19.9% | 17.2% | 50.1µM*
CCOC(=O)Cn1c(CCC(=O)O)ccc1-c1ccc(F)cc1 | -9.5% | ? | -4.3% | -7.9% | ?
COc1ccc(CC(=O)OCN2C(=O)c3ccccc3C2=O)cc1 | 6.3% | 11.1% | 4.2% | 47.6% | 23.2%[59 µM]
CCOc1ccccc1Nc1nc(-c2ccc(C)cc2)c(CC(=O)O)s1 | -9.0% | -17.2% | . | 33.5% | 7.94µM*
CCc1ccccc1NC(=O)C1=C(C)C(=O)OC12CCCCCC2 | 3.7% | -22.4% | . | -4.2% | 6.5%[59 µM]
CC(C(=O)O)n1cc(C#N)c(=O)[nH]c1=O (stereo unspecified) | . | -2.1% | . | 21.4% | .
COc1ccc(CCn2c3c(c(=O)[nH]c2=S)CN(c2ccccc2)CN3)cc1OC | . | -19.0% | . | 2.4% | .
COc1ccc(CNC(=O)CCS(=O)(=O)c2ccc(Br)cc2)cc1 | 50.1µM* | ? | . | ? | 44.7µM*
COc1ccc(/C=N/NC(=O)CCOc2ccccc2C)cc1OC | -31.1% | -6.2% | -11.9% | 27.1% | ?
CCn1c(SCC(=O)N/N=C/C=C/c2ccccc2[N+](=O)[O-])nnc1-c1ccc(Cl)cc1 | -9.6% | . | -9.3% | . | -8.5%[59 µM]
COc1cccc(CNS(=O)(=O)c2ccc(N3CCCCS3(=O)=O)cc2)c1 | -9.5% | -9.3% | . | 37.8% | 0.0%[12.7 µM]
CCNc1nc(NCC)nc(-n2cc(C(=O)c3cc(Cl)ccc3O)cn2)n1 | . | ? | . | 28.2% | .
COc1ccc(OC)c(CNS(=O)(=O)c2c(C(=O)N3CCC(C)CC3)c(C)n(C)c2C)c1 | -22.5% | -10.9% | . | 22.7% | 0.8%[12.7 µM]
O=C(NC(=S)Nn1cnnc1)c1cccc(Br)c1 | -25.4% | -15.9% | 4.7% | -23.9% | 11.2µM*
COc1ccc(NC(=O)CN(C)C(=O)Cc2ccc3c(c2)CCC3)cc1 | -32.8% | -20.7% | . | 3.9% | 50.1µM*
CC(C)(C)c1ccc(-c2nc(SCCCOc3ccccc3)n3[nH]c(=O)cc3n2)cc1 | 50.1µM* | 50.1µM* | . | -21.0% | 5.0%[59 µM]
CN(CC(=O)Nc1ccccc1Cl)C(=O)Cn1cc(C(F)(F)F)cc(Cl)c1=O | -2.3% | 0.7% | 2.7% | 22.2% | 44.7µM*
SMILES | BAZ2B inh | JMJD2A Tudor | L3MBTL1 inh | HP1b binding inh | G9a inh
CCCn1nc(C(=O)N(C)CC(=O)Nc2ccc(OCC)c(OCC)c2)c2ccccc2c1=O | -19.7% | -12.1% | -4.3% | 10.1% | -2.1%[12.7 µM]
CCc1cc2c3c(c1)C(C)CC(C)(C)N3C(=O)/C2=C1\SC(=O)NC1=O (stereo unspecified) | ? | 50.1µM* | ? | ? | 25.1µM*
Cc1ccc(-n2c(SCc3cc(=O)n4ccsc4n3)nnc2-c2cccnc2)c(C)c1 | 56.2µM* | -27.3% | ? | 9.1% | ?
NC(C(=O)O)C(CC(=O)O)c1ccc(Cl)cc1 (stereo unspecified) | . | . | . | . | 25.7%[59 µM]
Cc1ccc([N+](=O)[O-])cc1N=C(c1ccc([N+](=O)[O-])cc1)N1CCOCC1 | ? | 79.4µM* | -8.0% | ? | -18.8%[59 µM]
COc1ccc(Br)cc1CN1CCN(Cc2c[nH]c3ccccc23)CC1 | 14.1µM* | 2.82µM* | . | ? | 8.91µM*
CCCC(=O)Oc1c(Sc2ccc(Cl)cc2)c(C)nn1-c1ccccc1 | 3.3% | -34.8% | . | 12.8% | 3.98µM*
N#Cc1nc(Nc2cccc(F)c2)nc(NC2CCCC2)n1 | . | 0.7% | . | . | .
Cc1occc1C(=O)N1CCCC(Nc2ccc(C(C)C)cc2)C1 (stereo unspecified) | ? | ? | . | -10.9% | 39.8µM*
Cc1ccc(NC(=O)COc2coc(CN3c4ccccc4CC3C)cc2=O)c(C)c1 (stereo unspecified) | ? | ? | -23.4% | -14.9% | 50.1µM*
Clc1ccc(/C=N/N2CCN(Cc3ccccc3Cl)CC2)cc1 | 35.5µM* | 44.7µM* | -17.3% | -9.8% | ?
Cc1cc(F)ccc1NC(=O)CCS(=O)(=O)c1cc2c(cc1C)NC(=O)CO2 | -9.9% | 0.3% | . | 48.0% | -27.5%[59 µM]
CC(=O)Nc1ccc(S(=O)(=O)N2CCN(S(=O)(=O)c3ccccc3)CC2)cc1 | -3.0% | -0.3% | 7.3% | 12.5% | 2.8%
CN1c2ccccc2-c2nc3ccccc3n2C1c1ccccn1 (stereo unspecified) | ? | -24.1% | 33.8% | 61.0% | 50.1µM*
COc1ccc(-n2c(/C=C/c3cccc4ccccc34)nc3ccccc3c2=O)cc1Cl | -1.5% | -6.1% | . | 40.3% | -3.3%[59 µM]
O=C1c2ccccc2C(=O)c2c(NCCc3ccc(O)cc3)ccc(NCCc3ccc(O)cc3)c21 | . | . | . | . | 1.78µM*
N#C/C(=C\c1ccccc1)C(=O)Nc1cc(S(=O)(=O)N2CCOCC2)ccc1N1CCCC1 | -9.3% | -34.3% | -9.6% | -6.7% | 44.7µM*
CC(=O)c1c(C)nc2ccccc2c1N | 11.7% | -10.0% | . | 31.6% | 20.4%[59 µM]
COc1ccc(C2=NN(C(=O)c3ccccc3)C(c3ccc(OC)c(OC)c3)C2)c(O)c1 (stereo unspecified) | -25.6% | -32.8% | . | -7.3% | 70.8µM*
O=C(C1=C(O)C(=O)N(CCN2CCOCC2)C1c1cccnc1)c1cc2ccccc2o1 (stereo unspecified) | ? | ? | 7.2% | 33.0% | 28.2µM*
CC(C)(C)c1ccc(OCCOCCn2c(-c3ccc(Cl)cc3)nc3ccccc3c2=O)cc1 | 8.8% | 0.3% | . | 37.3% | ?

Screening results deposited in PubChem by National Center for Advancing Translational Sciences (NCATS).
